From PubChem
Sfp PPTase inh – Sfp phosphopantetheinyl transferase inhibition; AID 1490; Potency, µM, hits mostly inhibitors; Biochemical Sfp PPTase activity, qHTS; actives 3.5% (n = 310,000); Q9F4F7;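 also: the enzyme is Sfp with the accession as filed and its product quenches rhodamine fluorescence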
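With Hepes-Na pH 7.6 buffer containing 10 mM MgCl2, Sfp (15 nM) modified BHQ-2-YbbR (12.5 uM) using rhodamine-CoA (5 uM). Two reads 30 minutes apart at 525/598 nm yielded each well's rate.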
VDR inhibitor – blocks the human vitamin D receptor; P11473; VDR-SRC2-3 peptide fluorescence polarization, 2 h; Potency, µM, most hits filed as inhibitors; actives 0.93% (n = 400,000)
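Compounds are added to VDR with labelled SRC2-3 coactivator peptide and held 2 h at room temperature. Inhibition of the VDR–peptide interaction is then read as a change in fluorescence polarization.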
Glioma ERSR ind – induces the endoplasmic reticulum stress response in human glioma cells; Potency, µM, hits mostly activators; actives 0.02% (n = 420,000); U87-MG GRP78 promoter luciferase reporter, 16 h; AID 602332; also: series mostly up to about 76 µM; nearly all actives have a fitted effect of over 35% in size
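Stably transfected U87-MG glioma cells carrying a GRP78-based luciferase sensor; 16 h compound incubation. Luminescence end-point read 10 min after Bright-Glo addition at room temperature.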
ALOX12 inh – blocks human arachidonate 12S-lipoxygenase | actives 1.1% (n = 580,000) | purified 12hLO, xylenol orange hydroperoxide absorbance | Potency, µM (top dose mostly 108 µM), hits mostly inhibitors | P18054
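Purified human 12hLO (150 nM final) in 25 mM Hepes, 0.01% Triton X-100, pH 7.0 was preincubated 15 min at room temperature with compound. Then 40 uM arachidonic acid was added, 30 min. Hydroperoxide was read by Fe-XO absorbance ratio 573/405 nm.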
G9a block – blocks human histone lysine methyltransferase G9a; Q96KQ7; G9a H3K9 monomethylation, AlphaScreen, 2 h; Potency, µM (series often up to 102 µM), usual class: inhibitors; actives 8.8% (n = 350,000); AID 504332; also: nearly all actives have a fitted effect of over 75% in size
Target sequence (Q96KQ7 913-1193 limits assumed): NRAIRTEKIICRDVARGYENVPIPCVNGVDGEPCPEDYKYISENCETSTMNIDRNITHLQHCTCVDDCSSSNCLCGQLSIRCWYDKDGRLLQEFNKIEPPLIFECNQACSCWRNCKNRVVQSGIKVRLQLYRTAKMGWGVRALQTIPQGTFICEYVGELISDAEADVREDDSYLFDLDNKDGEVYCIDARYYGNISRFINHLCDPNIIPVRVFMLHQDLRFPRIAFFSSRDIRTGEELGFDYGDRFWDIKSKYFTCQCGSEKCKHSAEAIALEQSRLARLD
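Signal arises when biotinylated H3K9 peptide, once monomethylated, bridges streptavidin donor and antibody-captured acceptor beads. Enzyme at 20 nM was preincubated 15 min with test compounds; peptide 500 nM and SAM 20 uM then reacted for 2 h.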
A number is an active result; - = inactive; ? = inconclusive; . = no result shown; ! = not confirmed by another sample; [ ] = dose if it differs, or a comment. The full list was thinned out, with hits kept by preference. Calls follow the shape of the dose curve; as a rule, active = well fitted curve in the direction sought with a large enough effect; inconclusive = small, poorly fitted or top-dose-only effect, or another doubt; inactive = no such curve, though single readings can be large; an effect the other way counts as inactive or inconclusive.

SMILES	Sfp PPTase inh	VDR inhibitor	Glioma ERSR ind	ALOX12 inh	G9a block
CCCNC(=O)c1ccc(Oc2nccnc2Sc2ccccc2)cc1	.	.	.	-	.
Cc1ccc(-c2nc(C)sc2CC(=O)NCC23CC4CC(CC(C4)C2)C3)cc1	.	.	.	-	.
CN1Cc2c(N3CCOCC3)nc3sc(C(=O)c4ccc(Br)cc4)c(N)c3c2CC1(C)C	45µM	-	-	?	45µM
Cc1ccccc1OCC(=O)N/N=C/c1ccc(N2CCOCC2)o1	20µM	40µM	-	-	-[0.501 µM]
CCOC(=O)c1sc(-n2[nH]c(C)cc2=O)nc1C	-	-	-	-	28µM
O=C(CN1C(=O)/C(=C/c2ccccc2F)SC1=S)NC1C=CS(=O)(=O)C1 (stereo not drawn)	22µM	-	-	-	.
CN(C)c1ccc(NC(=O)CSc2nnc(C3CCCCC3)n2N)cc1	-	-	-	-	40µM
CCNC(=O)C(C)NC(=O)CCNC(=O)N(C)Cc1ccccc1 (stereo not drawn)	.	.	.	-	.
CC1Cc2cccc3c(O)c(C(=O)c4nn[nH]n4)c(=O)n1c23 (stereo not drawn)	-	-	-	-	8.9µM
Cc1cc(-c2nc(C)c(C(=O)NNS(=O)(=O)c3ccc(Cl)cc3Cl)s2)no1	-	-	-	?	40µM
FC(F)(F)c1ccccc1-c1cncnc1NCCN1CCOCC1	-	45µM	?	18µM	-[0.501 µM]
COc1ccc(-c2noc([C@@H]3Cc4nc[nH]c4CN3Cc3ccc(CO)o3)n2)cc1	.	.	.	-	.
CC(C)(C)c1ccc(CSc2nnc(-c3ccccn3)n2Cc2ccco2)cc1	32µM	-	?	-	-[12.7 µM]
COc1ccc(C)cc1-n1c(-c2ccncc2)n[nH]c1=S	-	-	-	-	?
C=CCN1C(=O)S/C(=C\c2cn(CC(=O)OCC)c3ccccc23)C1=O	.	.	.	-	.
S=c1nc[nH]c2nc[nH]c12	40µM!	-	-	?	?
CC(C)NC(=O)NCc1ccc(C(=O)NCC2(c3ccccc3)CCCC2)cc1	.	.	.	-	.
Cc1cccc(C2CCCN2C(=O)c2cc(-c3ccco3)on2)c1 (stereo not drawn)	.	.	.	-	.
CC(=O)Nc1c(C)noc1/C=C\c1ccc(C)c(S(=O)(=O)Nc2cccc(C)c2C)c1	.	.	.	-	.
CCOC(=O)c1nc2ccccc2nc1NCc1ccccc1OC	.	.	.	-	.
Cc1cc2c(c(=O)n1Cc1ccco1)C(C(C)C)C(C#N)=C(N)O2 (stereo not drawn)	.	.	.	-	.
CCOP(=O)(OCC)c1nc(-c2ccccc2)oc1NCc1ccco1	.	.	.	-	.
O=C(NCc1ccc(S(=O)(=O)Nc2ccccc2Cl)s1)c1ccccc1	-	-	-	-	79µM
CCOC(=O)c1[nH]c2ccccc2c1NC(C)=O	-	-	-	-	-[12.7 µM]
COc1ccc(-c2ccc(=O)[nH]n2)cc1	-	-	-	-	-
SMILES	Sfp PPTase inh	VDR inhibitor	Glioma ERSR ind	ALOX12 inh	G9a block
CC1(C)Cc2c(sc3ncn(N)c(=N)c23)CO1	-	-	-	-	-
N#C/C(=C(/O)CCl)c1nc2ccccc2[nH]1	-	-	25.1µM	-	-
COc1cccc(S(=O)(=O)N2CCCC(c3nc(C(C)C)no3)CCNC(=O)CC2)c1 (stereo not drawn)	.	.	.	-	.
Cc1cccc(NC(=S)N2CCCC2)c1	-	-	-	-	.
O=C(Nc1ccc(N2CCOCC2)cc1)C1CCCN(S(=O)(=O)c2ccccc2)C1 (stereo not drawn)	-	-	-	-	-
COc1ccccc1N1CCN([C@@H]2[C@H](O)[C@H](CO)O[C@@H]2CNC(=O)c2ccccc2)CC1	.	.	.	22µM	.
N#Cc1nc(-c2ccc([N+](=O)[O-])cc2)oc1N1CCCC1	.	.	.	-	.
Oc1ccc2c(c1)C1CCCC1(N1CCOCC1)O2 (stereo not drawn)	50µM	-	-	-	8.9µM
Cc1ccc(C(=O)N2CCC(c3nc4cc(C(F)(F)F)ccc4s3)CC2)cn1	.	.	.	-	.
CN(c1ncnc2scc(-c3ccc(Cl)cc3)c12)C1CC1	.	.	.	-	.
CCOC(=O)/C(CCC[N+](C)(CC)CC)=N\O	-	-	-	?	11µM
O=C(O)Cn1cc(/C=C/[N+](=O)[O-])c2ccccc21	-	?	-	?	56µM
Clc1ccc(-c2csc(N/N=C/c3ccc4c(c3)OCO4)n2)cc1	-	-	-	-	40µM
CSc1nnc(-c2ccco2)c(-c2ccco2)n1	10µM	-	-	22µM	?
CSCC[C@@H](C(=O)O)N1Cc2ccccc2C1=O	-	-	-	?	39.8µM
CCN(C(=O)CSc1nc2ccc([N+](=O)[O-])cc2s1)c1c(N)n(Cc2ccccc2)c(=O)[nH]c1=O	.	-	-	-	.
CC(C)CNC(=O)C(=O)Nc1ccc2cc[nH]c2c1	.	.	.	35µM	.
c1ccc(-c2nnc(N3CCCC3)nc2-c2ccccc2)cc1	-	-	-	-	-
CCCCn1nc(C(=O)NCC(F)(F)F)c2ccccc2c1=O	.	.	.	-	.
CN(CCCNC(=O)C1CCC(=O)N1Cc1ccc(F)cc1)c1ccccc1 (stereo not drawn)	-	-	-	-	79.4µM
